Biological target: COMMD8
Experiment: pooled miR-30 sensor sort-seq; sequence = guide strand
Conditions: shRNA
Further: reference of the scale not given here.

Row | Sequence | sensor-assay potency score (higher = more potent)
1 | TTGATTTCATCTTTCCTACTTT | -0.353
2 | TATTTCTCTTGACAGAGCCTGT | -1.04
3 | TTTTACATCTAGATGCAGGCTT | 0.949
4 | TCAACTGCTGAAATATCTCTTC | -0.0513
5 | TTTACATCTAGATGCAGGCTTA | -0.242

Biological target: COPE
Experiment: as above
Conditions: shRNA

Row | Sequence | sensor-assay potency score (higher = more potent)
6 | AACAGCTCGTCTACCTCCCCGG | -0.819
7 | TCAGCTGGGACAGGTATCGGTT | -0.759
8 | TTACGTCGAACAGCTCGTCTAC | -0.753
9 | AAAGTCGTTCTCCTTGGCCTGG | -1.24
10 | TTCTTTACGTCGAACAGCTCGT | -0.53
11 | TTGATAGCTTCACCCGCTGCGC | -1.31
12 | ATTCTCTTCAGCTCCTTCCGGG | -0.00872
13 | TTGACCAGCGTCTCTGGGTAGC | -0.621
14 | TCATCTCTCGGTCCAGCTCGGC | -1.47
15 | TTGATGAAGGGATGGGACCTGT | -0.268
16 | TTCTCTTCAGCTCCTTCCGGGC | -0.99
17 | TTTACGTCGAACAGCTCGTCTA | -1.05

— the OligoGym collection
